# Source: publication PMC7862700, “An all-to-all approach to the identification of sequence-specific readers for epigenetic DNA modifications on cytosine”
# Legend:
# Assay in all cases: DAPPL (digital affinity profiling via proximity ligation, sequencing); 10 mM Tris-HCl pH 7.5, 50 mM NaCl, 1 mM DTT, 4% glycerol, room temperature, 30 min; GST-TFs on glutathione beads, 16-mer random dsDNA library, 0.1% formaldehyde crosslink after washing; high values mean tight binding
# FEV = biological target: T1, FEV (Homo sapiens, UniProt Q99581 1-238); settings: protein: recombinant; tags: N-terminal GST; dsDNA, one strand shown
# T1 sequence: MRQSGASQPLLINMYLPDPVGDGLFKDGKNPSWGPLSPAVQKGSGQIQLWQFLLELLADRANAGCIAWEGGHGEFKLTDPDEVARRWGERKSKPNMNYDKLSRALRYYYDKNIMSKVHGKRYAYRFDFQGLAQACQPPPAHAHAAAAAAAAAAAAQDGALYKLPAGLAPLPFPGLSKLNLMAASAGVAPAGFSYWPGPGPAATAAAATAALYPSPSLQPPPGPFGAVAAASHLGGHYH
# How it was run: (§1)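 Binding signal is defined as a hexamer's read frequency for one factor over its frequency for the tag-only sample. To obtain reads, GST-fused human transcription factors were expressed in yeast, captured on glutathione beads, barcoded with DNA and pooled with that sample. Pools met 200 nmole of a 16-mer random double-stranded DNA library in Tris/NaCl/DTT/glycerol buffer for 30 min at room temperature before washing, 0.1% formaldehyde crosslinking, proximity ligation (BsaI/T4 ligase, 1 h, 37 °C), PCR and Illumina NextSeq500 sequencing.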
# ETV5 = ETV5 (Homo sapiens, UniProt P41161 1-510); settings: protein: recombinant; tags: N-terminal GST; dsDNA, one strand shown
# How it was run: as §1
# HSF1 = HSF1 (Homo sapiens, UniProt Q00613 1-529); settings: protein: recombinant; tags: N-terminal GST; chain copies: 3; dsDNA, one strand shown
# How it was run: as §1
# SPIC = biological target: T2, SPIC (Homo sapiens, UniProt Q8N5J4 1-248); settings: protein: recombinant; tags: N-terminal GST; dsDNA, one strand shown
# T2 sequence: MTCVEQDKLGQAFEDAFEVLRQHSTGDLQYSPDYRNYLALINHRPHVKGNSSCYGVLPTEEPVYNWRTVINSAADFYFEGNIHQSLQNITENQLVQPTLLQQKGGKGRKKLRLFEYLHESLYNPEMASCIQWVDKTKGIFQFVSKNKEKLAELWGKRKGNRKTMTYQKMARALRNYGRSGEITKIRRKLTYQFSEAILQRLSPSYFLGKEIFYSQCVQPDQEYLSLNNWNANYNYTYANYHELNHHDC
# How it was run: as §1
# ELF4 = ELF4 (Homo sapiens, UniProt Q99607 1-663); settings: protein: recombinant; tags: N-terminal GST; dsDNA, one strand shown
# How it was run: as §1
# ELK4 = biological target: T3, ELK4 (Homo sapiens, UniProt P28324-2 1-405); settings: protein: recombinant; tags: N-terminal GST; dsDNA, one strand shown
# T3 sequence: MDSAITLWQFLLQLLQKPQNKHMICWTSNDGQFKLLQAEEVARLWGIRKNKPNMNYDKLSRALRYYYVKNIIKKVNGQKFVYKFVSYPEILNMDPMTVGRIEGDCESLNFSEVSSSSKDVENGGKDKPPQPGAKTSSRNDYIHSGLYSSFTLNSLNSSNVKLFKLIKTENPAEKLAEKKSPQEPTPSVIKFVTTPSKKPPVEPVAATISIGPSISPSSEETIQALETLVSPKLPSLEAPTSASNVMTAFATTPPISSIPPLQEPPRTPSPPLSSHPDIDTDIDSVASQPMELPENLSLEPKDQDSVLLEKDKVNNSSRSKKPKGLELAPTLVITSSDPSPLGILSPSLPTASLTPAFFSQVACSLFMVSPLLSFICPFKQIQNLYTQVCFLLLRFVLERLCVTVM
# How it was run: as §1
# ETV2 = biological target: T4, ETV2 (Homo sapiens, UniProt O00321 1-342); settings: protein: recombinant; tags: N-terminal GST; dsDNA, one strand shown
# T4 sequence: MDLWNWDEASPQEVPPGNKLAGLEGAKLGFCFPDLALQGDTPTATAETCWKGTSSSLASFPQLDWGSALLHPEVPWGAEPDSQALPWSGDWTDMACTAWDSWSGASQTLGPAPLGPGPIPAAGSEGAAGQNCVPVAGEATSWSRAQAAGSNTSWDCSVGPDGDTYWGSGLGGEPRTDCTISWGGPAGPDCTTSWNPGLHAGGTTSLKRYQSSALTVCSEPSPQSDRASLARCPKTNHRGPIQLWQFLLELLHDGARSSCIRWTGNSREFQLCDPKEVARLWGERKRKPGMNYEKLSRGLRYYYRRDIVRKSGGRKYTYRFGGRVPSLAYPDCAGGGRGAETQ
# How it was run: as §1
# ELF3 = biological target: T5, ELF3 (Homo sapiens, UniProt P78545 1-371); settings: protein: recombinant; tags: N-terminal GST; dsDNA, one strand shown
# T5 sequence: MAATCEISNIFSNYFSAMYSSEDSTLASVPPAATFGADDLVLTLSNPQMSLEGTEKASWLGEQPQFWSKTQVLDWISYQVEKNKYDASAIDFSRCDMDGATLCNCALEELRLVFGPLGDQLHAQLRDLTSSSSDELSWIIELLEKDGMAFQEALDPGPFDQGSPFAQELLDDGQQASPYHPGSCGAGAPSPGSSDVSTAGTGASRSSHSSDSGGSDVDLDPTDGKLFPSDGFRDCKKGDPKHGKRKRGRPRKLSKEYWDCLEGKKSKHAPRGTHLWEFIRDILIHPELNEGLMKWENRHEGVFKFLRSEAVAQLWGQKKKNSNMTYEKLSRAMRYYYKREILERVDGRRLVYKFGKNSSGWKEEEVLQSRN
# How it was run: as §1
# CRX = CRX (Homo sapiens, UniProt O43186 1-299); settings: protein: recombinant; tags: N-terminal GST; dsDNA, one strand shown
# How it was run: as §1
# ETV1 = ETV1 (Homo sapiens, UniProt P50549 1-477); settings: protein: recombinant; tags: N-terminal GST; dsDNA, one strand shown
# How it was run: as §1
# ERF = biological target: T6, ERF (Homo sapiens, UniProt P50548 1-548); settings: protein: recombinant; tags: N-terminal GST; dsDNA, one strand shown
# T6 sequence: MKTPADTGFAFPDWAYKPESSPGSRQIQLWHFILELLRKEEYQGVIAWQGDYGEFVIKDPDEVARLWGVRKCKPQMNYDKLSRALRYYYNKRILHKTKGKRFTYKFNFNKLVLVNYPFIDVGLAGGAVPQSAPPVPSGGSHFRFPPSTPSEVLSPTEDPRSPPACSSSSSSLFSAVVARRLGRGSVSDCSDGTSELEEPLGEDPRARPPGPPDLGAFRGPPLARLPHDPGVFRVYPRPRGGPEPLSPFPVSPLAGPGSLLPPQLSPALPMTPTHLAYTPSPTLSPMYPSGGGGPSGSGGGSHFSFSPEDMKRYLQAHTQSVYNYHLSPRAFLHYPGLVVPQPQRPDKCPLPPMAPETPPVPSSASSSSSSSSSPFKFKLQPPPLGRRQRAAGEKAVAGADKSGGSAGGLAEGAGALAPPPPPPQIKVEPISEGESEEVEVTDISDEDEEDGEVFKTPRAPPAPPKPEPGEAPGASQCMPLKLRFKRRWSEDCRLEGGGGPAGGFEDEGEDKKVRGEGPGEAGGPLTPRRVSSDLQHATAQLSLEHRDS
# How it was run: as §1
# ETV3L = biological target: T7, ETV3L (Homo sapiens, UniProt Q6ZN32 1-361); settings: protein: recombinant; tags: N-terminal GST; dsDNA, one strand shown
# T7 sequence: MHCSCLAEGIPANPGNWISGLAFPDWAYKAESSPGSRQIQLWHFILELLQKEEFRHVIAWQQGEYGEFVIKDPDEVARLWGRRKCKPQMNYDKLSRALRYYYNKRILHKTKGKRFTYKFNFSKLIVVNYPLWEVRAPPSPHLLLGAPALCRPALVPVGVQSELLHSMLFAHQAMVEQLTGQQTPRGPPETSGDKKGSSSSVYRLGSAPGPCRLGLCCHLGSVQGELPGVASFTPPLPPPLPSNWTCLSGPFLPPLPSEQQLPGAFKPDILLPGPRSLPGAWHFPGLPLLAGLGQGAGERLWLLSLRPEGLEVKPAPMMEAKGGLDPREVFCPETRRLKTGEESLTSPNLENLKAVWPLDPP
# How it was run: as §1
# ETS2 = biological target: T8, ETS2 (Homo sapiens, UniProt P15036 1-469); settings: protein: recombinant; tags: N-terminal GST; dsDNA, one strand shown
# T8 sequence: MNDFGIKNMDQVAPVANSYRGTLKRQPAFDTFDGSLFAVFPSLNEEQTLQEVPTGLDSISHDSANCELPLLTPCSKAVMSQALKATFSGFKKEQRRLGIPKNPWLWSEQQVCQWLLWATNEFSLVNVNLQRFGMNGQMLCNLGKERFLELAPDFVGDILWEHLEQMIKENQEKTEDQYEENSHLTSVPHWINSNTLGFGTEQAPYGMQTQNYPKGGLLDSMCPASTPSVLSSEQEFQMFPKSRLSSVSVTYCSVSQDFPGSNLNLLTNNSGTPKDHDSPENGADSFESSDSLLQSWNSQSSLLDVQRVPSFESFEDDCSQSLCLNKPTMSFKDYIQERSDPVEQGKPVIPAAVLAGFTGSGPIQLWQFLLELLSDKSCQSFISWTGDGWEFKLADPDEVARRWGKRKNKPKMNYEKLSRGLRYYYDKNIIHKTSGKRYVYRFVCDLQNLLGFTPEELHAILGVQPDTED
# How it was run: as §1
# SPDEF = biological target: T9, SPDEF (Homo sapiens, UniProt O95238 1-335); settings: protein: recombinant; tags: N-terminal GST; dsDNA, one strand shown
# T9 sequence: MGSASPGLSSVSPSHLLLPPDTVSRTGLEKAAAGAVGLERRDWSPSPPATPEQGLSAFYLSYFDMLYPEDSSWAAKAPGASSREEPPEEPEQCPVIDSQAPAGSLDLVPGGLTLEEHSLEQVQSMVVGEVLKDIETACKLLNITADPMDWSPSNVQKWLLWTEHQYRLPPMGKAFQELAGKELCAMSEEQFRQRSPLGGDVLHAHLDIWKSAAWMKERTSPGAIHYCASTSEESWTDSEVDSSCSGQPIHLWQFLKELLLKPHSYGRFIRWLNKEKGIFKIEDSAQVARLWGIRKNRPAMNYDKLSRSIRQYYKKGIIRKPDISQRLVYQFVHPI
# How it was run: as §1
# ETV7 = biological target: T10, ETV7 (Homo sapiens, UniProt Q9Y603 1-341); settings: protein: recombinant; tags: N-terminal GST; dsDNA, one strand shown
# T10 sequence: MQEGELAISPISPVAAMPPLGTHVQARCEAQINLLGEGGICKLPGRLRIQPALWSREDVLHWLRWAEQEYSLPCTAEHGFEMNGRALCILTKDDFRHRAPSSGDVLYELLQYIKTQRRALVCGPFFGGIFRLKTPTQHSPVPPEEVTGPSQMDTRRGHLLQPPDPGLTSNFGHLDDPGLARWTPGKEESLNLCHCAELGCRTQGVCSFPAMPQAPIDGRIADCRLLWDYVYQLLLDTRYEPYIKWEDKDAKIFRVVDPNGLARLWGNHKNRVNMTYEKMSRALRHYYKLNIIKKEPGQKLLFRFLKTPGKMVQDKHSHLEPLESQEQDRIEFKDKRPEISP
# How it was run: as §1
# ELF5 = biological target: T11, ELF5 (Homo sapiens, UniProt Q9UKW6-2 1-255); settings: protein: recombinant; tags: N-terminal GST; dsDNA, one strand shown
# T11 sequence: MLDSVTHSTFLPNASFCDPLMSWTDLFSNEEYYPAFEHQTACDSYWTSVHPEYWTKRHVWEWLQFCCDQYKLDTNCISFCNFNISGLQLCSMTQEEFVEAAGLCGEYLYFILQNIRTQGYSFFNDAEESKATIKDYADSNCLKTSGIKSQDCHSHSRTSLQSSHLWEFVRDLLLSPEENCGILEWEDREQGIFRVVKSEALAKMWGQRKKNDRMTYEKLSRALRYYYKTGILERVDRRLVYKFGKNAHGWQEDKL
# How it was run: as §1
# ETV3 = biological target: T12, ETV3 (Homo sapiens, UniProt P41162-2 1-143); settings: protein: recombinant; tags: N-terminal GST; dsDNA, one strand shown
# T12 sequence: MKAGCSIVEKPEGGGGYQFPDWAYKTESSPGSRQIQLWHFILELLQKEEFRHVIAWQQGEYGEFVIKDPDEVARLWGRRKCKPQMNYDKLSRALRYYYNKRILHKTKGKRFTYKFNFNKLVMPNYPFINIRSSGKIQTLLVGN
# How it was run: as §1
# ETV6 = ETV6 (Homo sapiens, UniProt P41212 1-452); settings: protein: recombinant; tags: N-terminal GST; dsDNA, one strand shown
# How it was run: as §1
# Sequence of ELF4 (Q99607 whole entry): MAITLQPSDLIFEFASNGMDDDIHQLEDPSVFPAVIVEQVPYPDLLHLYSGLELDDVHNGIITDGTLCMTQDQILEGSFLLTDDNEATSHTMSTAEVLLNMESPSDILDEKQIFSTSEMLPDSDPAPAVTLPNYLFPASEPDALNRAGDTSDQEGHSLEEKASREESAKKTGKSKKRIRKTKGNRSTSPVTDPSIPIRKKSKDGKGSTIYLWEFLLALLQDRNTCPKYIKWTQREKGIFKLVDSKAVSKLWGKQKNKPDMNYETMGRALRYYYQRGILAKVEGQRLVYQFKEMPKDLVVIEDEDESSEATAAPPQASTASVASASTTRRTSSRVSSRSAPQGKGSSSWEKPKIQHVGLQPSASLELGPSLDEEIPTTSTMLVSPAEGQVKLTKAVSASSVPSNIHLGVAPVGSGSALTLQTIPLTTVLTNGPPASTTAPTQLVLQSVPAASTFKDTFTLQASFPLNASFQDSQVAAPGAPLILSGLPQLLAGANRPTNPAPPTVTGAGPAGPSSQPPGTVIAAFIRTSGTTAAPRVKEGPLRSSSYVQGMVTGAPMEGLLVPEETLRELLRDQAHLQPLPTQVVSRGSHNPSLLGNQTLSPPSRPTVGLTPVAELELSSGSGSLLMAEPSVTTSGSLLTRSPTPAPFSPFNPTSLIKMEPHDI
# Sequence of ETV1 (P50549 whole entry): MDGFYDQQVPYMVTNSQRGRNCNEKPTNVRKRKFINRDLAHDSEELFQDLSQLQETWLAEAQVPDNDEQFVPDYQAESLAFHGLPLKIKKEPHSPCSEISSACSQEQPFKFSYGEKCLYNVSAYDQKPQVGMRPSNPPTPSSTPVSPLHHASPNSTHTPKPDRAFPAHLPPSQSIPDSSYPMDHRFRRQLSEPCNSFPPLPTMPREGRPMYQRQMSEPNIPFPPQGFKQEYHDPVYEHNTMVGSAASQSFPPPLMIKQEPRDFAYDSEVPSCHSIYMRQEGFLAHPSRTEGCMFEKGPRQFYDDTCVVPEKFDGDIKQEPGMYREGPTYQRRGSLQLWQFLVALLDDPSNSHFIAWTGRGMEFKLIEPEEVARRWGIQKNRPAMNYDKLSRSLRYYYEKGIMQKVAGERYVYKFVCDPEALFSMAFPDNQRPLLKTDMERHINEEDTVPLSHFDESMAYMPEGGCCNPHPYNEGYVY
# Sequence of CRX (O43186 whole entry): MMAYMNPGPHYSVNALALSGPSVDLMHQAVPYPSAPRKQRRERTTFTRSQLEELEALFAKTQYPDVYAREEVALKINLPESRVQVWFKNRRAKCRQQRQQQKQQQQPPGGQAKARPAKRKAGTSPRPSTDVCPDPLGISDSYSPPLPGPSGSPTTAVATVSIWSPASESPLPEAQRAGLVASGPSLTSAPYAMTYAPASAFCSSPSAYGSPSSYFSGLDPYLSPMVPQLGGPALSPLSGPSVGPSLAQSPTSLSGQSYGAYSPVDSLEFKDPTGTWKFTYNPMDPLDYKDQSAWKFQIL
# Sequence of HSF1 (Q00613 whole entry): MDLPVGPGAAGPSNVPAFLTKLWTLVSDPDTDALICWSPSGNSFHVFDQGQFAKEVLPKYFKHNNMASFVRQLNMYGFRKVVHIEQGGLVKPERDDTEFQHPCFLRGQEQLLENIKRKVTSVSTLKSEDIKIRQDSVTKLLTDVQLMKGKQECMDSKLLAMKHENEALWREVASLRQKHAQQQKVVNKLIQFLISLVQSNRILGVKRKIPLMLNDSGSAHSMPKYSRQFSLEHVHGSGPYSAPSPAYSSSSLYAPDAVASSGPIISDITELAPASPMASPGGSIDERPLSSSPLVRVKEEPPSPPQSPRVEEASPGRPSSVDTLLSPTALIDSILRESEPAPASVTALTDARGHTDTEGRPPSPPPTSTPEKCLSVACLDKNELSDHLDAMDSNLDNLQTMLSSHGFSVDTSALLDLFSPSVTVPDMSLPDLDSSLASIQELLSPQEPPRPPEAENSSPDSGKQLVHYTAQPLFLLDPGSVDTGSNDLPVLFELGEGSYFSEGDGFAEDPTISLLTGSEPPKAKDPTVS
# Sequence of ETV5 (P41161 whole entry): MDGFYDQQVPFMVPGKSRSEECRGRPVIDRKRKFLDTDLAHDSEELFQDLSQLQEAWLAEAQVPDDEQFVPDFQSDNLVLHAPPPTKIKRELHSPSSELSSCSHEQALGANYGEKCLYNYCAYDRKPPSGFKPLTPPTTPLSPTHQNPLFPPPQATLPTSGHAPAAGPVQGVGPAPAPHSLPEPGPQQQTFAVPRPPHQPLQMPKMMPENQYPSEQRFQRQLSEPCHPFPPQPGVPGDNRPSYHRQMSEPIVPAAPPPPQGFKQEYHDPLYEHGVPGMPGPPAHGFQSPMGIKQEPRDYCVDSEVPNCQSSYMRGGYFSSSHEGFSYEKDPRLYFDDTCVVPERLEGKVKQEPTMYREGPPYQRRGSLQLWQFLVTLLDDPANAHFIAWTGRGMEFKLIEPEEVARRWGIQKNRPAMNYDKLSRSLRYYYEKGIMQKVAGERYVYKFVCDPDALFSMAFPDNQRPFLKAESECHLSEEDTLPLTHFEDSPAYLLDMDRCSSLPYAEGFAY
# Sequence of ETV6 (P41212 whole entry): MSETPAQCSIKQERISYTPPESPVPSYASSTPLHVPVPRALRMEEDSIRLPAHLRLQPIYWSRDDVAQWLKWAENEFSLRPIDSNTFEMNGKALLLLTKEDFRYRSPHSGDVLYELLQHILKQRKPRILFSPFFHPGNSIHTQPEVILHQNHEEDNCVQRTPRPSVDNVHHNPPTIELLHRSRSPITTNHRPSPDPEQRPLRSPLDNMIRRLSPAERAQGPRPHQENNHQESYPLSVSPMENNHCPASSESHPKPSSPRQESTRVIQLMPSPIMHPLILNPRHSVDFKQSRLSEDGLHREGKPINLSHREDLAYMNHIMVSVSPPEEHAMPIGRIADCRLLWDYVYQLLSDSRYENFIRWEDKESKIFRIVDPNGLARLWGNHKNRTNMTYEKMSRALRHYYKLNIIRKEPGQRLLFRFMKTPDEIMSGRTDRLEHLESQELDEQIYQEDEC
sequence,measurement,setting,value
TTATGG,binding signal,FEV,"1.33 fold enrichment (6-mer frequency, TF over GST control)"
same,binding signal,ETV5,"1.39 fold enrichment (6-mer frequency, TF over GST control)"
same,binding signal,HSF1,"1.74 fold enrichment (6-mer frequency, TF over GST control)"
same,binding signal,SPIC,"1.53 fold enrichment (6-mer frequency, TF over GST control)"
same,binding signal,ELF4,"1.31 fold enrichment (6-mer frequency, TF over GST control)"
same,binding signal,ELK4,"1.24 fold enrichment (6-mer frequency, TF over GST control)"
same,binding signal,ETV2,"1.45 fold enrichment (6-mer frequency, TF over GST control)"
same,binding signal,ELF3,"1.53 fold enrichment (6-mer frequency, TF over GST control)"
same,binding signal,CRX,"2.62 fold enrichment (6-mer frequency, TF over GST control)"
same,binding signal,ETV1,"1.41 fold enrichment (6-mer frequency, TF over GST control)"
same,binding signal,ERF,"1.31 fold enrichment (6-mer frequency, TF over GST control)"
same,binding signal,ETV3L,"1.32 fold enrichment (6-mer frequency, TF over GST control)"
same,binding signal,ETS2,"1.26 fold enrichment (6-mer frequency, TF over GST control)"
same,binding signal,SPDEF,"1.26 fold enrichment (6-mer frequency, TF over GST control)"
same,binding signal,ETV7,"1.36 fold enrichment (6-mer frequency, TF over GST control)"
same,binding signal,ELF5,"1.28 fold enrichment (6-mer frequency, TF over GST control)"
same,binding signal,ETV3,"1.44 fold enrichment (6-mer frequency, TF over GST control)"
same,binding signal,ETV6,"1.35 fold enrichment (6-mer frequency, TF over GST control)"
